Bioassay records deposited in PubChem BioAssay by National Center for Advancing Translational Sciences (NCATS).
Only some compounds are listed: those with a hit (about 1.3% of all), similar ones and a draw of the others.
TRPV1 potentiator – potentiators of human vanilloid receptor 1 (TRPV1); Q8NER1; TRPV1-expressing cells, Fluo-8 calcium influx, capsaicin EC20 potentiation; potentiation, % at 8.33 µM; 320,000 compounds, 0.02% hits; AID 540277; in the data active = potentiation above about 80%; inconclusive = between about 30% and that limit; note: 0% is about no effect
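TRPV1-expressing cells were cultured overnight at 35.5C and loaded with Fluo-8 calcium dye for 40 to 90 min at room temperature. After a 10 s baseline, compound was added and calcium influx was read kinetically for 3 min (ex 480/em 520 nm).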
KCNH2 3.1 block – inhibitors of human KCNH2 3.1 potassium channel isoform. activity change, % (tested at about 1.8 µM). 340,000 compounds, 0.95% hits. U2OS KCNH2 3.1, thallium flux FluxOr; active compounds read low;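 active = maximum activity change below -70%; inconclusive = maximum activity change from -70% to -50%; inactive = maximum activity change above -50%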;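 note: thallium influx rate constant from kinetic fluorescence after stimulation buffer; % is set by controls: 0 for no effect and ±100 for the full control effect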
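U2OS cells transduced with KCNH2 3.1 mutant virus (1.77 x 10^8 /mL, 4 h), plated overnight at 37 C, loaded 45 min with FluxOr dye plus Red40 quencher. Thallium flux rate constant from kinetic reads after stimulation buffer, normalised to controls.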
MBNL1-CUG inh – inhibitors of human MBNL1 binding to CUG repeat RNA. Q9NR56. TR-FRET MBNL1-His/biotin-(CUG)12 binding, 665/545 ratio. Potency, µM (doses to about 57.5 µM), for inactives: at the highest dose activity change, negative = inhibition, most hits filed as inhibitors. 280,000 compounds, 0.036% hits. AID 2675; active = well fitted inhibition curve with a large enough effect in the signal ratio, with a control signal flat, not every such curve was filed as active; inconclusive = small, poorly fitted or top-dose-only effect, or effect the other way, or a change in a side signal; inactive = no such curve, though single readings can be large or run the other way; the % refers to the signal ratio; note: potency is the fitted concentration of half-maximal effect; % is set by controls: 0 for no effect and ±100 for the full control effect
Target sequence (Q9NR56 whole entry, looked up): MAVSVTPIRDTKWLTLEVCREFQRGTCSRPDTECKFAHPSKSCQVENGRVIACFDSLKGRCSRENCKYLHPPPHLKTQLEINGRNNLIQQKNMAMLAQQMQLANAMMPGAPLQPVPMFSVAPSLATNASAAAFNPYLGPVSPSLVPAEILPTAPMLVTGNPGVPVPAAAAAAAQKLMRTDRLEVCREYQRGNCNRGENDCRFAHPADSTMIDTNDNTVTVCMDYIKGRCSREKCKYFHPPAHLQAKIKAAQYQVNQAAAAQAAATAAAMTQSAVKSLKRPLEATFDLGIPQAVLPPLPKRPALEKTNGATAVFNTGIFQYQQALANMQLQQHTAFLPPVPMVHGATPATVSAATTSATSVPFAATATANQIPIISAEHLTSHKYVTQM
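TR-FRET readout: Ex 340 nm, 665/545 nm emission ratio, normalized to buffer-only (basal) and MBNL1-(CUG)12 controls. Complex of MBNL1-His with Biotin-(CUG)12, compounds 92 nM–58 uM, incubated 60 min at room temperature.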
TRPV1 agonist – agonists of human vanilloid receptor 1 (TRPV1). Q8NER1. TRPV1-expressing cells, Fluo-8 calcium influx, agonist mode. activation, % at 8.33 µM. 320,000 compounds, 0.19% hits. AID 540275; in the data active = activation above about 80%; inconclusive = between about 30% and that limit; note: 0% is about no effect
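TRPV1-expressing cells were cultured overnight at 35.5C and loaded with Fluo-8 calcium dye for 40 to 90 min at room temperature. After a 10 s baseline, compound was added and calcium influx was read kinetically for 3 min (ex 480/em 520 nm).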
hERG WT inh – blocks the wildtype human KCNH2 potassium channel. U2OS, BacMam KCNH2, thallium flux FluxOr; active compounds read low. Q12809. activity change, % at 1.84 µM. AID 720551. 340,000 compounds, 0.37% hits;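 active = maximum activity change below -70%; inconclusive = maximum activity change between -70% and -50%; inactive = maximum activity change above -50%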; note: % is set by controls: 0 for no effect and ±100 for the full control effect
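U2OS cells were transduced with wild-type KCNH2 virus (2.03 x 10^8 / mL) for 4 h at room temperature, then cultured overnight at 37 C. Thallium flux was read with FluxOr dye. Rate constants were normalized to DMSO controls.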
Numbers without * were called inactive.

Screening COc1ccccc1C(=O)NC(=O)COC(=O)c1nc(Cl)ccc1Cl returned TRPV1 potentiator -1, KCNH2 3.1 block 6, TRPV1 agonist 2 and hERG WT inh 2.
COc1ccc(CNCc2ccc3ccccc3c2)c(OC)c1 was read as TRPV1 potentiator -2, KCNH2 3.1 block -98*, MBNL1-CUG inh 3%, TRPV1 agonist 9 and hERG WT inh 7.
Screening CN(C)c1ccc(-c2nnn(Cc3ccccc3Br)n2)cc1 returned TRPV1 potentiator 2, KCNH2 3.1 block -93*, MBNL1-CUG inh 3%, TRPV1 agonist 15 and hERG WT inh -31.
Cc1ccc(Nc2nc(N)nc(CN3CCN(Cc4ccc5c(c4)OCO5)CC3)n2)cc1Cl was read as TRPV1 potentiator -3, KCNH2 3.1 block -92*, MBNL1-CUG inh -14%, TRPV1 agonist 0 and hERG WT inh -90*.
`Cc1ccsc1-c1nc(CN2CCCC2c2ccc(F)cc2)c(C)o1` (configuration not stated) gave TRPV1 potentiator 17, KCNH2 3.1 block -14, MBNL1-CUG inh 4%, TRPV1 agonist 7 and hERG WT inh 4.
`CN(/N=C/c1cc([N+](=O)[O-])ccc1O)c1ccccc1` gave TRPV1 potentiator 10, KCNH2 3.1 block 0, MBNL1-CUG inh inconclusive, TRPV1 agonist -1 and hERG WT inh 3.
Cc1ccc2oc(-c3cc(NC(=O)c4ncn[nH]4)ccc3O)nc2c1 was read as TRPV1 potentiator 6, KCNH2 3.1 block -8, MBNL1-CUG inh -1%, TRPV1 agonist -1 and hERG WT inh inactive.
For CCCCCCC(=O)O the results were KCNH2 3.1 block 8 and hERG WT inh 2.
CCOc1ccccc1N(CC(=O)Nc1cccnc1)S(=O)(=O)c1ccc(C)cc1 was read as TRPV1 potentiator -31, KCNH2 3.1 block -15, MBNL1-CUG inh -4%, TRPV1 agonist inconclusive and hERG WT inh -1.
Screening CC/C(C)=N/Nc1cccc([N+](=O)[O-])c1 returned TRPV1 potentiator 1, KCNH2 3.1 block -93*, MBNL1-CUG inh inconclusive, TRPV1 agonist 4 and hERG WT inh -8.
For Clc1ccc(-c2nnc(CSc3nnc(-c4cccs4)n3Cc3ccccc3)o2)cc1 the results were TRPV1 potentiator 2, KCNH2 3.1 block -86*, MBNL1-CUG inh -17%, TRPV1 agonist 2 and hERG WT inh -125*.
For Cc1ccc(C(=O)OCC(=O)NCC2COc3ccccc3O2)cc1 (configuration not stated) the results were TRPV1 potentiator -17, KCNH2 3.1 block 0, TRPV1 agonist 6 and hERG WT inh 0.
COc1ccc(Nc2ncnc3ccc(C)cc23)cc1 was read as TRPV1 potentiator 16, KCNH2 3.1 block 38, MBNL1-CUG inh 2%, TRPV1 agonist 81* and hERG WT inh 10.
CCOC(=O)c1ccc(NC(=O)c2ccc(NC(=O)c3ccccc3)cc2)cc1 was read as TRPV1 potentiator 5, KCNH2 3.1 block -6, MBNL1-CUG inh 14%, TRPV1 agonist -3 and hERG WT inh -11.
`CCOC(=O)N1CCN(Cc2nc(N)nc(Nc3ccc(OCC)cc3)n2)CC1` gave TRPV1 potentiator 7, KCNH2 3.1 block -86*, MBNL1-CUG inh -17%, TRPV1 agonist -3 and hERG WT inh 0.
For Fc1ccc(Nc2ncnc3sc4c(c23)CCC4)cc1 the results were TRPV1 potentiator 7, KCNH2 3.1 block 3, MBNL1-CUG inh -2%, TRPV1 agonist 81* and hERG WT inh -8.
Screening O=C(NCCN1CCN(C(=O)c2ccc([N+](=O)[O-])cc2)CC1)C(=O)Nc1ccc(F)cc1 returned TRPV1 potentiator 25, KCNH2 3.1 block inconclusive, MBNL1-CUG inh inconclusive, TRPV1 agonist 3 and hERG WT inh 4.
`CC(C)NC(=O)C1CCN(C2CCN(Cc3nc4ccccc4s3)CC2)CC1` gave TRPV1 potentiator -8, KCNH2 3.1 block -118*, MBNL1-CUG inh -5%, TRPV1 agonist 1 and hERG WT inh 2.
Screening COc1cc(C(C(=O)NC2CCCC2)N(CCO)C(=O)Cn2nnc(-c3ccc(C)o3)n2)ccc1O (configuration not stated) returned TRPV1 potentiator 1, KCNH2 3.1 block -23, MBNL1-CUG inh 0%, TRPV1 agonist 1 and hERG WT inh 9.
`O=[N+]([O-])c1ccc(/C=C/C2=NN(c3ccccc3)C(c3ccco3)C2)cc1` (configuration not stated) gave TRPV1 potentiator 26, KCNH2 3.1 block -100*, TRPV1 agonist inconclusive and hERG WT inh inconclusive.
For C=CCc1cccc2cc(C(=O)NNC(=O)c3ccncc3)c(=O)oc12 the results were TRPV1 potentiator -10, KCNH2 3.1 block 14, MBNL1-CUG inh 4%, TRPV1 agonist 81* and hERG WT inh 5.
For O=C(NCCCN1CCN(CCCNC(=O)c2cccc(Cl)c2)CC1)c1cccc(Cl)c1 the results were TRPV1 potentiator 2, KCNH2 3.1 block -89*, MBNL1-CUG inh -9%, TRPV1 agonist -1 and hERG WT inh -100*.
O=C(CN1C(=O)c2ccccc2S1(=O)=O)Nc1cccc(S(=O)(=O)N2CCCCC2)c1 was read as KCNH2 3.1 block 1 and hERG WT inh -7.
Screening CCOC(=O)C(Cc1ccccc1)C(=O)Nc1cccc(C)c1 (configuration not stated) returned TRPV1 potentiator -15, KCNH2 3.1 block 6, MBNL1-CUG inh -14%, TRPV1 agonist 85* and hERG WT inh -26.
For NS(=O)(=O)c1ccc(NC(=O)c2ccc3c(c2)OCO3)cc1 the results were TRPV1 potentiator -17, KCNH2 3.1 block 0, MBNL1-CUG inh 5%, TRPV1 agonist inconclusive and hERG WT inh -6.
For COc1ccc(CNC(=O)C2CC(=O)N(C3CCCC3)C2)cc1 (configuration not stated) the results were TRPV1 potentiator 2, KCNH2 3.1 block 6, MBNL1-CUG inh 3%, TRPV1 agonist 1 and hERG WT inh 6.
O=S(=O)(c1ccc(Cl)cc1)N1CCC(n2cnc3cc(C(F)(F)F)ccc32)CC1 was read as KCNH2 3.1 block -83* and hERG WT inh -41.
For N=C1/C(=C/c2coc3ccccc3c2=O)C(=O)N=C2SC(c3ccco3)=NN12 the results were TRPV1 potentiator 4, KCNH2 3.1 block -32, MBNL1-CUG inh -5%, TRPV1 agonist 7 and hERG WT inh -10.
`C[C@H]1CN([C@@H](C)CO)C(=O)c2cc(Br)cnc2O[C@@H]1CN(C)C(=O)C1CCC1` gave KCNH2 3.1 block 5 and hERG WT inh -10.
Oc1ccc2ccccc2c1C=Nc1ccc(Cl)cn1 was read as TRPV1 potentiator inconclusive, KCNH2 3.1 block -114*, MBNL1-CUG inh 9%, TRPV1 agonist -1 and hERG WT inh 5.
`COc1cccc(C(=O)OCC(=O)NCC2CCCO2)c1` (configuration not stated) gave KCNH2 3.1 block 4 and hERG WT inh 13.
